SMILES strings stand for the structures. Calls of active or inactive are those of the source. Unless noted, how the calls were made is not given here.

A short description of test [1]: compound effects on lung adenocarcinoma cell viability – A549, calcein-AM fluorescence, 48 h, basal, profiling panel (AID 1162). Further: test concentration not given here. The note with it: higher = more signal.
Test [2] can be described thus: compound effects on differentiated 3T3-L1 adipocyte viability – cell-based, 3T3-L1 adipocytes, calcein-AM fluorescence, 48 h, basal, profiling panel (AID 1163). Further: test concentration not given here. The conditions noted are these: 3T3-L1 adipocytes viability, higher = more signal.
The nature of test [3]: compound effects on hepatocellular carcinoma cell viability – HepG2, calcein-AM fluorescence, 48 h, basal, profiling panel (AID 1164). Further: test concentration not given here. The conditions noted are these: higher = more signal.
Test [4] can be described thus: compound effects on multiple myeloma cell viability – MM1S, calcein-AM fluorescence, 48 h, basal, profiling panel (AID 1165). Further: test concentration not given here. The conditions noted are these: higher = more signal.
Test [5] in a line: calcein-AM signal in unstimulated myeloma cells – cell-based, calcein-AM fluorescence, 48 h, PK04 Diversity Set, profiling panel (AID 1166).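 Further: cells grown under basal conditions without added stimulus; test concentration not given here.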 The note with it: RPMI8226 myeloma viability, higher = more signal.
Test [6] in a line: JC-1 mitochondrial signal, unstimulated HepG2 cells – cell-based, JC-1 fluorescence, 24 h, 100 nL compound, profiling panel (AID 1167). Further: test concentration not given here. The conditions noted are these: HepG2 mitochondrial potential, higher = more signal.
Test [7] in a line: JC-1 mitochondrial signal, unstimulated adipocytes – cell-based, JC-1 fluorescence, 3T3-L1 adipocytes, 24 h, 100 nL compound, profiling panel (AID 1168). Further: test concentration not given here. The note with it: JC-1 mitochondrial fluorescence, higher = more signal, called active from +8 up or from −8 down.
Test [8] is described as follows: JC-1 mitochondrial signal, unstimulated myeloma cells – cell-based, JC-1 fluorescence, RPMI8226, 24 h, 100 nL compound, profiling panel (AID 1169). Further: test concentration not given here. The note with it: JC-1 mitochondrial potential fluorescence, higher = more signal.
Test [9] is described as follows: JC-1 mitochondrial signal, unstimulated MM1S myeloma – cell-based, JC-1 fluorescence, 24 h, 100 nL compound, profiling panel (AID 1170). Further: test concentration not given here. The conditions noted are these: MM1S mitochondrial potential, higher = more signal.
A short description of test [10]: resazurin metabolic signal in A549 cells – cell-based, resazurin fluorescence, 24 h, PK04 Diversity Set, profiling panel (AID 1171). Further: test concentration not given here. The conditions noted are these: A549 viability, higher = more signal, called active from +8 up or from −8 down. On the technique in general: Alamar Blue is a resazurin reagent that responds to reducing activity.
Test [11] is described as follows: resazurin metabolic signal in HepG2 cells – cell-based, resazurin fluorescence, 24 h, PK04 Diversity Set, profiling panel (AID 1172). Further: test concentration not given here. The note with it: HepG2 viability, higher = more signal.
The nature of test [12]: budding yeast growth changes without added modifier – OD600, strain BY4716, 24 h, basal condition, primary screen (AID 1173). The note with it: S. cerevisiae BY4716 growth, OD600, 24 h; higher = more signal, called active from +8 up or from −8 down.
A short description of test [13]: viability profiling in MM1S myeloma cells – cell-based, resazurin fluorescence, basal, 24 h, PK04 Diversity Set, profiling panel (AID 1174). Further: test concentration not given here. The note with it: higher = more signal, called active from +8 up or from −8 down.
Test [14] has as its target Dihydroorotate dehydrogenase (quinone), mitochondrial (Plasmodium falciparum (isolate 3D7)) (UniProt Q08210). The test can be described thus: inhibition of P. falciparum DHODH – biochemical, C-terminal His tag, absorbance 600 nm, primary screen (AID 1175).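 Further: recombinant parasite enzyme with a five histidine tag at its C terminus; test concentration not given here.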 The conditions noted are these: PfDHODH enzyme, DCIP absorbance 600 nm; higher = more signal, called active from +8 up or from −8 down.

Test [15] is described as follows: inhibition of PAO1 biofilm formation – strain PAO1, LB-PBS medium, absorbance 600 nm, primary screen (AID 1176). Further: test concentration not given here. The note with it: P. aeruginosa PAO1 growth/biofilm, A600, 12 h; higher = more signal.
Test [16] is described as follows: growth modulation of vineyard yeast isolate – strain RM11-1a, OD600, basal, 24 h, primary screen (AID 1177).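 Further: cultures grown under basal conditions with no added stressor; test concentration not given here.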 The note with it: S. cerevisiae RM11-1a growth, OD600, 24 h; higher = more signal, called active from +8 up or from −8 down.
Test [17] is described as follows: growth of efflux-deficient E. coli DRC39 – strain DRC39, OD650, 24 h, E. coli filamentation inducers, primary screen (AID 1178).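 Further: growth measured as culture turbidity by optical density at 650 nm; test concentration not given here.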 The note with it: E. coli DRC39 acrAB, higher = more signal, called active from +8 up or from −8 down.
Test [18] in a line: growth of efflux-deficient E. coli DRC39 – strain DRC39, OD650, 48 h, E. coli filamentation inducers, primary screen (AID 1179).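 Further: screen aims at cell division blockers that make cells filament.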 The note with it: E. coli DRC39 delta-acrAB growth, higher = more signal, called active from +8 up or from −8 down.
Test [19] is described as follows: viability profiling in RPMI8226 myeloma cells – cell-based, resazurin fluorescence, basal, 24 h, PK04 Diversity Set, profiling panel (AID 1180).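 Further: RPMI8826 multiple myeloma cell line at 5000 cells per well; test concentration not given here.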 The note with it: higher = more signal.
Test [20] addresses E3 ubiquitin-protein ligase XIAP (Homo sapiens) (UniProt P98170). The test can be described thus: small molecules binding XIAP protein – biophysical, small-molecule microarray, fluorescence 635 nm, primary screen (AID 1181).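 Further: score merges 667 nm emission and signal to noise over triplicate slides.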 The conditions noted are these: higher = more signal.

Chain of Dihydroorotate dehydrogenase (quinone), mitochondrial (Plasmodium falciparum (isolate 3D7)) (Q08210 whole entry, looked up): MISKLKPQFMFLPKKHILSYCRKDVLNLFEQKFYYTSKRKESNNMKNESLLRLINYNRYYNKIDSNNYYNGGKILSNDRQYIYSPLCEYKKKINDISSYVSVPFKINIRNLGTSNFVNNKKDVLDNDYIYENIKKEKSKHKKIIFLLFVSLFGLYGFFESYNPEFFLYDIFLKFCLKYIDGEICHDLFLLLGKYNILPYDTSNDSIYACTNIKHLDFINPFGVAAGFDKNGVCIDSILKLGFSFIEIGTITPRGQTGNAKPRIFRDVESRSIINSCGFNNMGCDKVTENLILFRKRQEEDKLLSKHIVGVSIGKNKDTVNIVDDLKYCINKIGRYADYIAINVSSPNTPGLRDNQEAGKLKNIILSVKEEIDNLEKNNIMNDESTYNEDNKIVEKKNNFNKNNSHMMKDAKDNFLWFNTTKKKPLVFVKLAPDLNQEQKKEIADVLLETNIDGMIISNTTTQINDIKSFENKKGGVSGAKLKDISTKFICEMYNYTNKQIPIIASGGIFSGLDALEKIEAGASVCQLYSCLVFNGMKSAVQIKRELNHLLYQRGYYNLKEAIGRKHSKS
Chain of E3 ubiquitin-protein ligase XIAP (Homo sapiens) (P98170 whole entry, looked up): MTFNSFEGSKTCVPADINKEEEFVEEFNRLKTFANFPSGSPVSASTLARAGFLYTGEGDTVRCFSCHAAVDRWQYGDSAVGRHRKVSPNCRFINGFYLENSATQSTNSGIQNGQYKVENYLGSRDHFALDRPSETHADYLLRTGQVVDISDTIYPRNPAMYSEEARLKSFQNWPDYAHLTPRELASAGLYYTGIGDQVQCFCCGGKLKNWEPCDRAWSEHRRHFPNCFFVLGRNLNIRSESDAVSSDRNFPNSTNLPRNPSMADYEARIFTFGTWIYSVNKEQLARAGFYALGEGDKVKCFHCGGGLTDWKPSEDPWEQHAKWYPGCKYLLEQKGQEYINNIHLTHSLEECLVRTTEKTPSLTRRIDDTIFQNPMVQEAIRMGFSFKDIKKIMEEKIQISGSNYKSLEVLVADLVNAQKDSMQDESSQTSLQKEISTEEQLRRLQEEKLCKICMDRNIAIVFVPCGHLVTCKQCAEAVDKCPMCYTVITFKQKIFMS

In the case of `Cc1ccc(S[C@]2(C(=O)NCCCN(C)C)CC(=O)N(Cc3ccccc3C(F)(F)F)[C@@H]2c2ccc(CO)cc2)cc1`, the z-score in test [1] is 0.397; in [2] it was -0.22; in [3], 0.41; in test [4] it was 0.306; in test [5], 0.595; in test [6], 1.47. In addition, the z-score was 0.0218 (inactive) in test [7]; 0.139 in [8]; 0.427 in test [9]; -0.515 (inactive) in test [10]; -0.758 in [11]; -0.362 (inactive) in test [12]. Besides, the z-score is 0.515 (inactive) in test [13]; -0.0807 (inactive) in test [15]; -0.329 (inactive) in test [16]; 0.252 (inactive) in test [17]; 0.164 (inactive) in test [18]; 0.119 in test [19]. Also, the composite z-score was -0.0819 (inactive) in test [14] and -0.267 in test [20].

Regarding `COc1ccc([Si](C)(C)[C@H]2[C@H](CC(=O)N3Cc4ccccc4C[C@H]3CO)O[C@@]3(C(=O)N(Cc4cccc(N5CCC5=O)c4)c4ccccc43)[C@@H]2C)cc1`, the z-score is 0.0575 in [1]; 0.441 in test [2]; -0.616 in test [3]; -2.68 in [4]; -3 in test [5]; 0.419 in test [6]. Besides, the z-score in [7] is 0.465 (inactive); in test [8] it was -1.02; in [9], -1.23; in test [10], -0.919 (inactive); in test [11], -0.774; in test [12], 0.472 (inactive). Moreover, the z-score in test [13] was -2.31 (inactive); in test [15], 0.389 (inactive); in test [16], 2.58 (inactive); in test [17], 0.675 (inactive); in test [18], 0.398 (inactive); in test [19] it was -2.01. Moreover, the composite z-score in [14] was -2.72 (inactive); in test [20], -0.0393.

As for `C=C(CCCC)/C(=C/C[C@H](OC(C)=O)c1ccccc1OCCO)c1cc(C(=O)OC)ccc1OC`, the z-score in [1] is 0.379; in [2], 1.66; in test [3], -0.418; in [4] it was -1.36; in test [5] it was -1.93; in test [6], 2.79. The z-score is 0.63 (inactive) in test [7]; 0.275 in test [8]; 0.0208 in [9]; 0.423 (inactive) in [10]; -0.0696 in test [11]; -0.863 (inactive) in test [12]. The z-score in [13] was 0.911 (inactive); in test [15], -0.824 (inactive); in [16], -0.0572 (inactive); in test [17] it was 0.427 (inactive); in [18], 0.257 (inactive); in test [19], 0.682. The composite z-score in [14] was -2.1 (inactive); in test [20], -0.28.

On to `CCOC(=O)C[C@H]1[C@H](OC(=O)c2ccc(C(=O)c3ccccc3)cc2)[C@@H](NC(=O)CC(C)C)c2cc(OCCCO)ccc2N1C(=O)c1ccc2ccccc2n1`, for which the z-score was 0.713 in test [1]; -0.177 in [2]; 0.592 in test [3]; 0.143 in [4]; 0.263 in test [5]; 2.53 in [6]. In addition, the z-score in test [7] was 1.59 (inactive); in test [8], 0.944; in [9] it was -0.67; in test [10] it was 0.59 (inactive); in test [11], 0.85; in test [12], 1.1 (inactive). The z-score in [13] is -0.469 (inactive); in test [15], 0.453 (inactive); in test [16] it was 0.8 (inactive); in test [17], -0.0708 (inactive); in [18], 0.648 (inactive); in test [19] it was -0.0956. Also, the figures for the composite z-score in [14] and in [20] were -0.888 (inactive) and -0.102, respectively.
